# Source: PubChem BioAssay
# Most compounds without a hit are left out; they make up all but 1.9% or so of the library.
# ATG4B inh: ATG4B (human) cysteine protease inhibition | actives 0.51% (n = 340,000) | ATG4B cleavage of LC3-PLA2, NBD-HPC fluorescence, 1 h | AID 504462 | inhibition, % at 8.33 µM; in the data active means inhibition above about 40%
# Cardio protect: protects H9c2 cardiomyocytes from peroxide injury; H2O2 injury protection, ATPLite, 2 h; actives 0.63% (n = 360,000); protection from H2O2 cell death, % at 20 µM; AID 588492;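 active means compounds giving at least 50% protection of heart cells from peroxide-induced death in the single-dose screen, raw or plate-pattern-corrected value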;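 further: 0% = DMSO wells with peroxide and 100% = DMSO wells without peroxide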
# PP1 counter: blocks human PP1-alpha phosphatase, a PP5 counter-screen | P62136 | purified PP1alpha, OMFP fluorescence | inhibition, % at 6.7 µM | actives 0.9% (n = 320,000) | AID 2235;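 active means inhibition above the mean inhibition of all tested compounds plus 3 SD, computed separately for each screening campaign, cut at about 15% in these data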
# PP5 primary: inhibitors of human protein phosphatase 5 (PP5). actives 0.18% (n = 320,000). purified PP5c, OMFP substrate fluorescence. inhibition, % at 6.7 µM;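 active means inhibition above the campaign's mean inhibition across all tested compounds plus 3 SD, cut at about 9.5% in these data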;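 further: 0% = DMSO only and 100% = 100 µM cantharidin control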
# ATG4B confirm: confirmation of human ATG4B inhibitors; inhibition, % at 8.33 µM; actives 92% (n = 320); AID 504757; ATG4B protease fluorescent substrate cleavage assay; shares compounds with ATG4B inh; in the data active means inhibition above about 39%
# PLA2 ctr: inhibits human PLA2, flagging false ATG4B inhibitors; shares compounds with ATG4B inh; purified PLA2, NBD-C6-HPC fluorescence, 45 min; inhibition, % at 8.33 µM; actives 66% (n = 1,600); in the data active means inhibition above about 50%
# Target sequence (P04054 whole entry, looked up): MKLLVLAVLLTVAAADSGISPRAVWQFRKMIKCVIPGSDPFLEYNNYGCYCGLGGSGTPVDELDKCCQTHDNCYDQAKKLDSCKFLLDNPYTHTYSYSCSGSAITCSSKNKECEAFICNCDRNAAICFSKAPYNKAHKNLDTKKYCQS
# Numbers without * were called inactive; x = no result given.
SMILES,ATG4B inh,Cardio protect,PP1 counter,PP5 primary,PLA2 ctr,others
O=C(/C=C/N1CCOCC1)c1coc2ccccc12,44*,-4,0,3,25,
COc1cc(OC)cc(-c2nnc(Nc3nc4c(F)cccc4s3)o2)c1,57*,-16,-5,-2,11,ATG4B confirm=51*
CC(=O)c1ccc2c(c1)N(Cc1ccc3ccccc3c1)C(=O)C(C)S2 (centres undefined),x,0,x,x,x,
Cc1cc(NC(=O)CSc2nnc(C)n2C)no1,-2,-5,-1,2,x,
CCNC(=O)C1(C)CCN(C(=O)c2cccs2)C1 (centres undefined),x,4,x,x,x,
CCCCC/C=C\C/C=C\C/C=C\C/C=C\CCCC(=O)O,x,x,-3,0,x,
O=C(c1cccs1)N(Cc1ccco1)c1nc(-c2ccc(F)cc2)cs1,42*,-12,8,-3,56*,
CCc1nnc(NC(=O)C(NC(=O)c2ccccc2Cl)C(C)C)s1 (centres undefined),-9,0,-3,3,x,
O=C(O)c1ccc(-c2ccc(/C=C3\NC(=O)N(Cc4ccc(Cl)cc4)C3=O)o2)cc1Cl,49*,4,x,x,37,ATG4B confirm=60*
Cc1ccc(C(=O)O)cc1N=Cc1cc(Br)cc(Br)c1O,44*,77*,3,-2,21,ATG4B confirm=59*
N#Cc1c(-c2ccccc2)cc(-c2ccccc2)nc1SCCC(=O)O,51*,2,6,1,68*,
C[C@@H]1CN(S(=O)(=O)C(C)(C)C)[C@H](CCO)/C1=C\c1ccccc1,-2,-3,x,x,x,
COCc1nnc(NC(=O)c2cccc(NC(=O)c3ccccc3)c2)s1,-3,3,1,3,x,
Cc1ccc2c(c1)nnn2C1CCN(S(=O)(=O)c2ccc(C(=O)N(C)C)cc2)CC1,-17,0,4,-1,x,
COc1ccc([N+](=O)[O-])cc1NC(=O)COC(=O)c1ccccn1,-4,2,-1,4,x,
COc1ccc(/C=N\NC(=O)c2ccccc2F)cc1COc1ccc(F)cc1F,6,1,5,3,x,
Clc1ccc(/C=N/Nc2nnc(-c3ncc[nH]3)c3ccccc23)cc1,79*,16,-1,3,82*,
COC(=O)CN(C)C(=O)c1ccccc1OC1CCN(S(C)(=O)=O)CC1,0,4,2,4,x,
CCC1(CC)Cc2ccccc2-c2nc(NCCO)[nH]c(=O)c21,-3,-5,0,3,x,
CCCC(=O)NC(=S)Nc1cccc(Cl)c1N1CCCCC1,41*,-20,-2,1,37,ATG4B confirm=56*
N#CC1=C(S)N(c2ccccc2)C(c2ccc(-c3ccccc3Cl)o2)NC1=O (centres undefined),66*,0,4,0,74*,
CCOC(=O)C1CCN(CCCSc2ccc(C)cc2)CC1,-3,1,1,2,x,
Cc1ccccc1NC(=O)/C(=C/c1ccccc1)c1ccccc1,43*,-1,-1,0,44,ATG4B confirm=65*
Cn1cnnc1SCC(=O)Nc1ccccc1,4,12,1,-1,x,
O=C(Nc1nc(-c2ccccc2)cs1)Nc1ccc(F)cc1F,3,-22,7,0,x,
SMILES,ATG4B inh,Cardio protect,PP1 counter,PP5 primary,PLA2 ctr,others
Cc1c(CCC(=O)O)c(=O)oc2cc3occ(C(C)(C)C)c3cc12,44*,-7,-2,-2,61*,
Oc1c(Br)cc(Br)c(/C=N/n2c(-c3ccccc3)n[nH]c2=S)c1Br,44*,-11,10,4,9,ATG4B confirm=52*
Cc1cc(S(=O)(=O)N2CCN(c3c(C)cccc3C)CC2)ccc1F,49*,-18,-4,1,52*,
CC(=O)c1cccc(S(=O)(=O)N2CCC(C(=O)O)CC2)c1,-1,-5,-1,-1,x,
COc1cccc(-c2cc(NC=O)c3ncc(-c4cc(OC)c(OC)c(OC)c4)n3c2)c1,x,8,x,x,x,
O=C(Nc1nc(-c2cccc([N+](=O)[O-])c2)cs1)c1cccc([N+](=O)[O-])c1C(=O)O,79*,8,-1,-1,82*,
Nc1ccc([N+](=O)[O-])cc1C(=O)NNC(=O)c1ccco1,-8,13,-2,1,x,
